We go through 70 molecules from PubChem BioAssay AID504834 (National Center for Advancing Translational Sciences (NCATS), 2011).

Screen size: about 320,000 compounds; about 22,000 (6.9%) were called active. About 27% were inconclusive and are not listed. This excerpt belongs to a sample that is enriched for actives. Values without a mark were called inactive. Calls come from the whole dose curve; as a rule, active = well fitted inhibition curve with a large enough effect; inconclusive = small, poorly fitted or top-dose-only effect, or another doubt; inactive = no such curve, though single readings can be large or run the other way.
% is set by controls: 0 for no effect and ±100 for the full control effect; potency is the fitted concentration of half-maximal effect.

The nature of the test: Primary qHTS for delayed death inhibitors of the malarial parasite plastid, 96 hour incubation. As to conditions: P. falciparum luciferase reporter growth; series mostly up to 28.7 µM; activity change, negative = inhibition: at the top concentration. A digest of the protocol: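 Parasite growth measured via integrated firefly luciferase reporter in P. falciparum. Infected erythrocytes at 2% hematocrit, 0.05% parasitemia final were treated 96 hours at 37 C under 5% CO2, and luminescence was read.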
A general note: Quantitative high-throughput screening tests each substance at several concentrations.
Consider `CCCn1c(=O)c(C(=O)Nc2cc(C)ccn2)c(O)c2ccccc21`, for which the “activity change, negative = inhibition” value was -14.4%.
Still for that read-out and setting: the value for `COCCCn1c(SCC(=O)Nc2ccccc2)nnc1-c1ccncc1` was 2.39%.
Same read-out and setting: the value for `CCN(CC)CCCNC(=O)c1c(O)c2cc(F)cc3c2n(c1=O)C(C)CC3` (stereo not given) was 63.5%.
`CCn1ncc(C2=NOC(C(=O)N3CCN(c4ccccc4)CC3)C2)c1C` (stereo not given): the “activity change, negative = inhibition” value is 56.5%.
Take `O=C(Nc1cccc(Cl)c1Cl)c1ccccc1NC(=O)C1CC=CCC1C(=O)O` (stereo not given): the Potency was 14.7 µM (active).
As to `CC(C)c1nccn1S(=O)(=O)c1cc([N+](=O)[O-])ccc1Cl`, the Potency is 11.7 µM (active).
Turning to `COc1ccc(C(C(=O)NC(C)(C)C)N(Cc2ccc(F)cc2)C(=O)CCC(=O)Nc2cc(C)on2)cc1` (stereo not given), the “activity change, negative = inhibition” value is 10.8%.
The same measure, in the same setting: the value for `O=C(Nc1cccc(Cl)c1)c1cc(S(=O)(=O)N2CCCCC2)c[nH]1` was 51.3%.
Still for that read-out and setting: the value for `COc1ccc(OC)c(NC(=O)c2ccc3c(c2)CCN3S(C)(=O)=O)c1` was 4.71%.
Take `Cc1nn(CCCC(=O)NCc2ccccc2Cl)c(=O)c2nccn12`: the Potency is 1.04 µM (active).
`Cc1c(C=O)c2ccccc2n1CCOc1ccccc1`: the “activity change, negative = inhibition” value was 13.8%.
Same read-out and setting: the same measure for `Cc1nc2ccccc2cc1C(=O)N/N=C/c1ccc([N+](=O)[O-])cc1`: 14.4%; for `Cc1nc2ccccc2c(=O)n1-c1ccc(F)c(NC(=O)c2cccs2)c1`: 12%; for `CCC(=O)Nc1nnc(S(=O)(=O)N2CCCc3ccccc32)s1`: 0.177%.
On the same count and under the same terms, the same measure for `CCOc1cc(C2/C(=C(/O)c3ccc(S(=O)(=O)N4CCCCC4)cc3)C(=O)C(=O)N2CCOC)ccc1O` (stereo not given): 12.9%.
Turning to `CC1Cc2ccccc2N1S(=O)(=O)c1cccc(C(=O)NCC(c2ccco2)N2CCCC2)c1` (stereo not given), the Potency was 1.85 µM (active).
`CCOC(=O)c1sc(NC(=O)COc2ncnc3ccccc23)c(C(=O)OCC)c1C`: the “activity change, negative = inhibition” value was -21.2%.
Same read-out and setting: the value for `C=CCn1c(=O)c(C(=O)NCc2ccc3c(c2)OCO3)c(O)c2ccccc21` was -16.3%.
As for `O=C(NCCc1ccccc1)C1CCC(Cn2c(=O)c3ccccc3n(Cc3cccnc3)c2=O)CC1` (stereo not given), the Potency was 6.57 µM (active).
As to `CN(C)c1cccc(C(=O)N2CCC(n3nccc3NC(=O)C3CCOC3)CC2)c1` (stereo not given), the “activity change, negative = inhibition” value is 16.6%.
Same read-out and setting: the value for `COc1ccc(NC(=O)CN(C)C(=O)CC2CCCCC2)cc1` was 2.68%.
Same read-out and setting: the same measure for `COc1cccc(NC(=O)CN(C)C(=O)/C=C/c2cn(-c3ccccc3)nc2-c2cccs2)c1`: 3.17%.
Same read-out and setting: the same measure for `COc1ccccc1CC(=O)Nc1ccc(S(=O)(=O)N2CCCC2)cc1`: -1.9%.
Take `CN=c1scc(-c2cc(OC)ccc2OC)n1/N=C/c1c(C)[nH]c2ccccc12`: the Potency was 6.57 µM (active).
`CC(C)CCN1CCN=C1N(C)C`: the “activity change, negative = inhibition” value is 0%.
As to `CCn1c(=S)sc2c(=O)n(CC(=O)Nc3ccc(OC)cc3)c(C)nc21`, the “activity change, negative = inhibition” value is 40.3%.
Same read-out and setting: the value for `Cc1cccc(C)c1NC(=O)COC(=O)c1ccccc1O` was 38.1%; that for `Cc1cc(N2CCN(Cc3ccc4c(c3)OCO4)CC2)n2ncnc2n1` was 39.4%; that for `CC1=C(C(N)=O)C(c2ccc(Br)cc2)n2ncnc2N1` (stereo not given) was 9.45%.
Same read-out and setting: the same measure for `NC(=O)c1nsc(C(=O)N(CCCN2CCOCC2)C(C(=O)NC2CCCCC2)c2ccc(Cl)cc2)c1N` (stereo not given): 4.88%.
On to `S=C(NCC1COc2ccccc2O1)Nc1ccc(Br)cc1` (stereo not given), for which the “activity change, negative = inhibition” value was -2.67%.
On the same count and under the same terms, the same measure for `O=C(NCc1ccco1)c1cccn2c(=O)c3c4c(sc3nc12)CCCC4`: -0.317%.
On to `O=C(C1=C[C@H](c2coc3ccccc3c2=O)C[C@H](OCc2ccc(CO)cc2)O1)N1CCN(Cc2ccccc2)CC1`, for which the Potency is 5.86 µM (active).
As to `O=C(CSc1nc2ccccc2c(=O)n1CCCO)NC1CC1`, the “activity change, negative = inhibition” value was 12.2%.
On the same count and under the same terms, the same measure for `CCC(=O)N1CCc2cc(S(=O)(=O)NC(C(=O)N3CCc4ccccc4C3)C(C)C)ccc21` (stereo not given): -1.47%; for `Nc1ccccc1Sc1ccc(C(F)(F)F)cc1[N+](=O)[O-]`: 3.57%; for `COc1ccc(OC)c(N=Cc2c(O)[nH]c3ccccc23)c1`: -10.7%.
Turning to `CCCOC(=O)c1[nH]c2c(c1C)C(=O)CC(c1cc(OC)c(OC)c(OC)c1)C2` (stereo not given), the Potency is 11.7 µM (active).
Take `Cc1ccc(CNC(=O)CSc2nnc3c(n2)[nH]c2ccc(F)cc23)cc1`: the “activity change, negative = inhibition” value is 19.9%.
Still for that read-out and setting: the same measure for `O=C(c1cccc(S(=O)(=O)N2CCOCC2)c1)N1CCOCC1`: -26.3%.
Same read-out and setting: the same measure for `COc1ccc(S(=O)(=O)NC(C)c2ccccc2)cc1C(=O)N1CCCCC1` (stereo not given): 25.7%; for `O=C(/C=C/c1ccccc1[N+](=O)[O-])NCC1CCCO1` (stereo not given): 0%.
For the molecule `Cc1cc(-n2nc(C)cc2C)n2ncc(-c3ccccc3)c2n1`, the “activity change, negative = inhibition” value is 0%.
Still for that read-out and setting: the value for `Cc1ccccc1N1CC(C(=O)Nc2ccc3c(c2)OCO3)CC1=O` (stereo not given) was 11.6%.
On the same count and under the same terms, the same measure for `Cc1cc2ccccc2n1CCC(=O)O`: 29%.
Same read-out and setting: the value for `CCOc1cc(C(=S)N2CCOCC2)ccc1OS(=O)(=O)c1ccc(Br)cc1` was 13.8%.
For the molecule `COCCN(Cc1ccccc1)C(=O)Cc1ccc(S(=O)(=O)N2CCOCC2)s1`, the Potency was 9.28 µM (active).
As for `CC1(C(=O)NCCc2c[nH]c3ccccc23)C=CC2(CCCCC2)N1C(=O)c1ccccc1` (stereo not given), the Potency was 11.7 µM (active).
Turning to `Cn1c2ccccc2c2c(C(=O)N3CCN(c4ccc(F)cc4)CC3)cn(C3CCCC3)c(=O)c21`, the “activity change, negative = inhibition” value is 18.6%.
On to `Cc1cc(C)nc(N/N=C/c2ccc([N+](=O)[O-])o2)n1`, for which the Potency was 5.22 µM (active).
Turning to `Cn1nc(C(F)(F)F)cc1C(=O)O`, the “activity change, negative = inhibition” value was 36.7%.
On the same count and under the same terms, the same measure for `CC(C)(C)c1ccc(NC(=O)COC(=O)CCc2nc3ccccc3c(=O)[nH]2)cc1`: 20.8%.
In the case of `CCCCCn1c(SCCC(C)C)nc2c1c(=O)[nH]c(=O)n2C`, the Potency is 13.1 µM (active).
In the case of `CCOC(=O)N1CCN(S(=O)(=O)c2ccc(-n3cnnn3)cc2)CC1`, the “activity change, negative = inhibition” value is 10.9%.
As to `CCn1c(C)cc(=O)cc1-c1ccc(Cl)cc1`, the “activity change, negative = inhibition” value was -8.16%.
On to `O=C(CCCN1C(=O)/C(=C\c2ccco2)SC1=S)Nc1cccc2ccccc12`, for which the “activity change, negative = inhibition” value was 10.4%.
With `Cc1ccccc1OCC(=O)NNC(=O)c1ccc(-n2cncn2)c([N+](=O)[O-])c1`, the “activity change, negative = inhibition” value was 23.3%.
For the molecule `CCOC(=O)c1cc(Sc2ccccc2N)cc(C(=O)OCC)n1`, the “activity change, negative = inhibition” value is -16.9%.
Same read-out and setting: the same measure for `CC(C)N1C(=O)C2C(C(=O)NC3CCCCC3)C3C=CC2(O3)C1C(=O)NC1CCCC1` (stereo not given): -1.06% [at 5.75 µM]; for `COCc1c(C(=O)N/N=C(\C)c2ccncc2)nnn1-c1nonc1N`: -3.74%.
Still for that read-out and setting: the value for `Cc1ccc(OCC(=O)OC(C)CN(C)Cc2ccccc2)cc1` (stereo not given) was 8.03%.
Turning to `COC(=O)c1ccc(/C=N/NC(=O)C(=O)N2CCCCCC2)cc1`, the “activity change, negative = inhibition” value is 14%.
For `O=C(CN1C(=O)NC2(CCCCC2)C1=O)NCCc1c[nH]c2ccccc12`, the “activity change, negative = inhibition” value is -0.132%.
With `CCc1ccccc1NC(=O)CCOc1ccccc1`, the “activity change, negative = inhibition” value was -7.11%.
Same read-out and setting: the value for `COc1cccc(N2CCN(CC(=O)Nc3ccnn3C3CCCC3)CC2)c1` was -13.9%.
Take `COCCn1nnnc1C(c1ccccc1Cl)N1CCN(c2ccccc2OC)CC1` (stereo not given): the “activity change, negative = inhibition” value was -5.44%.
For `O=C(N/N=C/c1coc2ccccc2c1=O)c1cc2ccccc2o1`, the “activity change, negative = inhibition” value is 1.51%.
For `CCOC(=O)C1(C(F)(F)F)N=C(N(C)C)OC(N(C)C)=N1`, the Potency is 4.15 µM (active).
Turning to `N#Cc1ccccc1S(=O)(=O)N1CCN(Cc2c(O)ccc3ccccc23)CC1`, the “activity change, negative = inhibition” value was -22%.
The same measure, in the same setting: the same measure for `C[C@H](OC(=O)n1ccnc1)[C@@H]1O[C@@]2(C)CCC[C@@H]1O2`: 12.9%.
